We go through 24 compounds from PubChem BioAssay (Tox21).

The nature of assay [1]: qHTS assay to identify small molecule agonists of the RXR signaling pathway - cell viability counter screen (AID 1159529). Note: series mostly up to about 77 µM; nearly all actives have a fitted effect of over 50% in size. In short, it runs like this: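 Luminescence from CellTiter-Glo (30 min, RT) measured viability in the same wells as the beta-lactamase reporter readout. Cells: GeneBLAzer RXR-alpha HEK 293T, 2% charcoal-stripped FBS. Compound exposure 16 hr, 37 C.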
Assay [2] is described as follows: qHTS assay to identify small molecule antagonists of the retinoid acid receptor (RAR) signaling pathway - cell viability counter screen (AID 1159551). Note: nearly all actives have a fitted effect of over 35% in size. The method in brief: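 Cells (C3RL4) are plated, incubated overnight, dosed with compound in DMSO, then given retinol at 1 uM final. After 6 h at 37 C, CellTiter-Glo is added and luminescence read following 30 min at room temperature.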

A short description of assay [3]: qHTS assay to identify small molecule antagonists of the retinoic acid receptor (RAR) signaling pathway (AID 1159552; note: nearly all actives have a fitted effect of over 50% in size). The method in brief:
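Luminescence from a RARE luciferase reporter in C3RL4 cells served as read-out. Cells received compounds together with 1 uM final retinol and incubated 6 hr at 37 C before detection reagent was added for 30 min at room temperature.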
(qHTS replaces the single test concentration by a dilution series.)

The nature of assay [4]: qHTS assay to identify small molecule agonists of the retinoic acid receptor (RAR) signaling pathway (AID 1159553). Note: potency is the fitted concentration of half-maximal effect. The method in brief:
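Seed C3RL4 reporter cells at 1,000 per well and incubate overnight at 37 C. Add compounds in DMSO, incubate 6 hr. Add luciferase reagent, wait 30 min at room temperature, read luminescence.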

The nature of assay [5]: qHTS assay to identify small molecule antagonists of the estrogen related receptor (ERR) signaling pathway from Tox21 library - cell viability counter screen (AID 1224834). Note: nearly all actives have a fitted effect of over 30% in size. The method in brief:
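ERR cells, 2,000/well; 6 h settle at 37 C/5% CO2; pin-tool compound transfer in DMSO; 17.5 h at 37 C; CellTiter-Fluor, 30 min; fluorescence intensity.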

For assay [6], the target named is Luciferin 4-monooxygenase (Photinus pyralis) (UniProt P08659). The experiment in a line: qHTS assay to identify small molecule inhibitors of firefly luciferase (AID 1224835). For activity change, negative = inhibition: series mostly up to about 120 µM. Note: nearly all actives have a fitted effect of over 25% in size. Note: potency is the fitted concentration of half-maximal effect. In short, it runs like this:
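Quantitative HTS format; KM concentrations of both substrates. Purified P. pyralis FLuc activity quantified from luminescence images.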

Assay [7] in a line: qHTS assay to identify small molecule agonists of the constitutive androstane receptor (CAR) signaling pathway - cell viability counter screen (AID 1224836). Note: series mostly up to about 92 µM; nearly all actives have a fitted effect of over 45% in size. In short, it runs like this:
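Viability read-out: CellTiter-Fluor fluorescence after 23 h compound exposure at 37 C/5% CO2 in double-stable HepG2-CYP2B6-hCAR cells, with PK11195 present at 0.75 uM final; compounds tested in 15-point titration.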

Assay [8] can be described thus: qHTS assay to identify small molecule antagonists of the constitutive androstane receptor (CAR) signaling pathway - cell viability counter screen (AID 1224837). Note: series mostly up to about 92 µM; nearly all actives have a fitted effect of over 45% in size. In short, it runs like this: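 Viability was measured with CellTiter-Fluor in a HepG2 line carrying stably transfected hCAR and a CYP2B6-2.2kb construct. Cells were exposed for 23 hr at 37 C to 15 compound concentrations with 50 nM CITCO as agonist.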

The nature of assay [9]: qHTS assay to identify small molecule antagonists of the estrogen related receptor (ERR) signaling pathway - cell viability counter screen (AID 1224818). Note: series mostly up to about 46 µM. The method in brief:
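ERR cells, 2,000/well; 6 h settle at 37 C/5% CO2; compound pin transfer (DMSO); 17.5 h at 37 C; CellTiter-Fluor, 30 min, fluorescence read.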

Assay [10] in a line: qHTS assay to identify small molecule antagonists of the estrogen related receptor signaling pathway with the pleiotropic PPARgamma coactivator (PGC) cell viability counter screen (AID 1224822;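 note: series mostly up to about 46 µM; viability read after 17.5 h compound exposure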). In short, it runs like this: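 Multiplexed viability counter screen run in PGC/ERR cells treated with compounds for 17.5 h at 37 C; live-cell protease signal measured by CellTiter-Fluor fluorescence.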

Several values for one entry are separate records, joined by “and”; a condition that tells them apart may be missing. Equal entries are not always repeated. Inconclusive results are not listed. Activity calls are given as the source filed them. Calls come from the whole dose curve; as a rule, active = well fitted curve in the direction sought with a large enough effect in the repeat runs; inconclusive = weak or mixed curves; inactive = no such curve, though single readings can be large; an effect the other way counts as inactive or inconclusive.
% is set by controls: 0 for no effect and ±100 for the full control effect.

Luciferin 4-monooxygenase (Photinus pyralis), sequence (P08659 whole entry, looked up): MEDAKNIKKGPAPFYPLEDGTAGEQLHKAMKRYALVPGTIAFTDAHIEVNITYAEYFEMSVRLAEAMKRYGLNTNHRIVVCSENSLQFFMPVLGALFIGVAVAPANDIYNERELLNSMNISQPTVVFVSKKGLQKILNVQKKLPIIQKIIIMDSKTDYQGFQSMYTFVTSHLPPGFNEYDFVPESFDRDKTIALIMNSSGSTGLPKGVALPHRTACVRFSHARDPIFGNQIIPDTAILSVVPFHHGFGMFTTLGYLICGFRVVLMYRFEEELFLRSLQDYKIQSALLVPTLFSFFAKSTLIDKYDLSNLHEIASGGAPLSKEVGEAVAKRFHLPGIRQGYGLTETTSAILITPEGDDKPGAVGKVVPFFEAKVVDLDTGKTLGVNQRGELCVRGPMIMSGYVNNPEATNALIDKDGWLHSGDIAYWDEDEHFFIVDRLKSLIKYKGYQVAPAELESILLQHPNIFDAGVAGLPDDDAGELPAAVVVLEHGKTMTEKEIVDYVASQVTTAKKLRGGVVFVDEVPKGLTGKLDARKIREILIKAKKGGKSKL

For `CSCCC=O`, the Potency entry in assay [1], in [3], in assay [4], in assay [5], in assay [6] and in [7] was “inactive” in each case. Besides, the Potency entry in [8] is “inactive”. The outcome in assay [2] was inactive.

Consider `Cc1ccc2oc(=O)ccc2c1`, for which the Potency result in assay [1], in assay [3], in assay [4], in [5], in assay [6] and in assay [7] was “inactive” throughout. Also, the compound was classed as inactive in assay [2].

As to `O=C1CCC(N2C(=O)c3ccccc3C2=O)C(=O)N1` (stereo not given), the Potency entry in assay [1], in assay [3], in [4], in assay [5], in assay [6] and in assay [7] was “inactive” each time. In addition, in assay [8], the Potency result is “inactive”. Further, the compound was classed as inactive in assay [2], in [9] and in assay [10].

Turning to `CCCCCC/C(C=O)=C\c1ccccc1`, the Potency entry in [1], in assay [3], in [4], in assay [5], in assay [7] and in assay [8] was “inactive” throughout. Also, the outcome in assay [2] was inactive.

For `OCC(CO)(CBr)CBr`, the Potency result in assay [1], in assay [3], in [4], in assay [5], in assay [6] and in assay [7] was “inactive” in each case. Moreover, the compound was classed as inactive in [2].

Take `COCCCOc1ccnc(CS(=O)c2nc3ccccc3[nH]2)c1C` (stereo not given): the Potency result in assay [1], in assay [3], in assay [5], in assay [7] and in assay [8] was “inactive” in each case. Further, in assay [2], the call was inactive. The Potency in assay [4] is 3.84 µM (active).

For `CC(=O)Nc1cccc(O)c1`, the Potency result in [1], in assay [3], in assay [4], in assay [5], in assay [6] and in assay [7] was “inactive” throughout. Further, in [8], the Potency entry was “inactive”. The result in assay [2] was inactive.

For `c1c[nH]cn1`, the Potency result in assay [1], in [3], in assay [4], in [5], in [6] and in assay [7] was “inactive” each time. In assay [8], the Potency entry is “inactive”. In assay [2], the compound was classed as inactive.

Turning to `CCCCCCCCC/C=C/CC1CC(=O)OC1=O` (stereo not given), the Potency entry in [1], in [5] and in [7] was “inactive” each time. Also, in assay [2], the call was inactive. Also, the Potency in assay [6] is 71.3 µM (active).

For `CC(=O)OCC(=O)[C@@]12N=C(C)O[C@@H]1C[C@H]1[C@@H]3CCC4=CC(=O)C=C[C@]4(C)[C@H]3[C@@H](O)C[C@@]12C`, the Potency result in [1], in assay [4], in assay [5], in assay [6] and in assay [7] was “inactive” each time. Also, the outcome in assay [2] was inactive.

In the case of `COc1ccc(NC(C)=O)cc1N`, the Potency result in assay [1], in [3], in assay [4], in [5], in [6] and in assay [7] was “inactive” each time. Further, the Potency result in assay [8] is “inactive”. Moreover, in assay [2], the call was inactive.

As to `CCCCOC(=O)COc1ccc(Cl)cc1Cl`, the Potency result in [1], in assay [3], in [4], in assay [5] and in [7] was “inactive” each time. For the same compound, the compound was called inactive in assay [2]. In addition, the Potency in [6] was 9.05 µM (active) and 10 µM (active).

Regarding `CN(C)CCC(c1ccccc1)c1ccccn1` (stereo not given), the Potency result in [1], in [3], in [4], in assay [5], in assay [6] and in assay [7] was “inactive” each time. Moreover, in assay [8], the Potency entry was “inactive”. Moreover, the call in assay [2], in assay [9] and in assay [10] was inactive.

Regarding `O=c1[nH]c(=O)n([C@H]2C[C@H](O)[C@@H](CO)O2)cc1Br`, the Potency entry in assay [1], in assay [5], in assay [6], in assay [7] and in assay [8] was “inactive” each time. For the same compound, the compound was classed as inactive in assay [2], in assay [9] and in assay [10].

`NNc1nncc2ccccc12`: the activity change, negative = cytotoxicity in [1] is -0.524% [at 15.8 µM] (inactive). In addition, the compound was called inactive in assay [2], in assay [9] and in [10]. The Potency result in assay [3] and in assay [7] was “inactive” each time. The Potency in assay [4] was 770 nM (active) and 5.17 µM (active). For the same compound, the viability change, negative = cytotoxic in [5] is 6.05% [at 19 µM] (inactive).

Turning to `c1ccc2c(c1)ccc1ccccc12`, the Potency result in assay [1], in assay [3], in assay [4], in assay [5], in assay [7] and in [8] was “inactive” throughout. In assay [2], the call was inactive. The Potency in assay [6] is 34.6 µM (active) and 56.4 µM (active).

On to `ON=C1CCCCC1`, for which the Potency result in assay [1], in assay [3], in assay [4], in assay [5], in assay [6] and in assay [7] was “inactive” throughout. Also, in assay [2], the compound was called inactive.

Regarding `CC1CCC(C(C)C)C(O)C1` (stereo not given), the Potency entry in assay [1], in [3], in [4], in assay [5], in [6] and in assay [7] was “inactive” throughout. In addition, the Potency result in assay [8] was “inactive”. The result in [2] was inactive.

`CCCCC(CC)COC(=O)CS` (stereo not given): the Potency entry in assay [1], in assay [3], in [4], in assay [5], in [6] and in assay [7] was “inactive” throughout. The Potency entry in [8] is “inactive”. The compound was classed as inactive in assay [2].

With `CCCCCCOCCO`, the Potency result in assay [1], in assay [3], in [4], in [5], in assay [6] and in [7] was “inactive” each time. In addition, the Potency result in assay [8] is “inactive”. Also, the outcome in assay [2] was inactive.

Turning to `CC(=O)CC(=O)Nc1ccccc1`, the Potency result in assay [1], in assay [3], in assay [4], in assay [5], in assay [6] and in assay [7] was “inactive” in each case. Also, the result in assay [2] was inactive.

`C=C(C)C(=O)OCCOCCOCCOC(=O)C(=C)C`: the Potency entry in [1], in assay [3], in assay [4], in [5], in [6] and in [7] was “inactive” each time. Also, the compound was classed as inactive in [2].

`CCN(CC)CCCC(C)Nc1ccnc2cc(Cl)ccc12` (stereo not given): the activity change, negative = cytotoxicity was -13.3% [at 6.97 µM] (inactive) and -18.7% [at 15.8 µM] (inactive) in assay [1]; 1.59% [at 8.39 µM] (inactive) and -1.6% [at 19 µM] (inactive) in assay [2]. The compound was called inactive in assay [9]. The viability change, negative = cytotoxic in [5] is -0.582% [at 8.39 µM] (inactive); in assay [7], -3.22% [at 8.39 µM] (inactive). Also, in assay [6], the activity change, negative = inhibition was -0.277% [at 10.5 µM] (inactive) and -0.0339% [at 23.6 µM] (inactive).

As to `CCCCCCCCCCCCOCCO`, the Potency result in [1], in assay [3], in assay [5], in [7] and in [8] was “inactive” in each case. In addition, the call in [2] was inactive. Moreover, the Potency in [6] is 25.2 µM (active) and 30.9 µM (active).
